Test results as given in ChEMBL document CHEMBL4513146, “CO-ADD screening of Karazin Kharkiv National University (Ukraine) compounds”.
Entries with a potency or affinity are not part of this list.

How the values were obtained:
[1] = tested on: Staphylococcus aureus; settings: Concentration 32 ug.mL-1;; ASSAY_TEST Inhibition of Bacterial Growth; detection method Absorption (OD600); MEDIA CAMHB; plate type 384well; NBS; CORNING #3640; time 18 hr
[2] = tested on: Escherichia coli; settings: Concentration 32 ug.mL-1;; ASSAY_TEST Inhibition of Bacterial Growth; detection method Absorption (OD600); MEDIA CAMHB; plate type 384well; NBS; CORNING #3640; time 18 hr

SMILES | Inhibition [1] [%] | Inhibition [2] [%]
Cc1ccc(-c2cc3c4nn(CC(=O)Nc5ccc(Br)cc5)c(=O)n4ccn3n2)cc1C | 0.82 | -8.3
Cc1cccc(NC(=O)Cn2nc3c4cc(-c5ccc(Cl)cc5)nn4ccn3c2=O)c1C | 5.13 | -1.29
COc1ccc(NC(=O)Cn2nc3ccc(-c4ccccc4)nn3c2=O)cc1OC | 0.84 | -8.27
CCCc1nnc2c(=O)n(CC(=O)Nc3cccc(Br)c3)c3ccccc3n12 | 8.23 | -5.6
Cc1cc(C)cc(Nc2nc(C)cc3nn(CC(=O)NC4CCCCC4)c(=O)n23)c1 | 14.04 | -1.15
Cc1ccc(-c2ccc3nn(CC(=O)Nc4ccccc4)c(=O)n3n2)cc1C | 3.99 | -8.76
CCc1ccccc1NC(=O)Cn1c(=O)c2nnc(C(C)C)n2c2ccccc21 | 5.45 | 0.46
COC(=O)c1ccccc1NC(=O)Cn1nc2c(Oc3ccc(C)cc3)nccn2c1=O | -0.21 | -6.37
COc1cccc(-n2ccn3c(SCC(=O)Nc4cccc(F)c4)nnc3c2=O)c1 | -6.79 | -18.41
Cc1cc(Br)ccc1NC(=O)Cn1nc2c(Sc3cccc(F)c3)nccn2c1=O | 10.13 | -1.3
COc1cc(NC(=O)Cn2nc3c(Sc4cccc(F)c4)nccn3c2=O)cc(OC)c1 | 9.3 | -0.8
Cc1cc2nn(CC(=O)Nc3ccc(F)cc3F)c(=O)n2c(Nc2ccc(F)c(C)c2)n1 | 5.82 | -5.59
CCc1ccc(N(Cc2ccc(Cl)cc2)S(=O)(=O)c2cccn3c(C)nnc23)cc1 | 0.63 | -8.46
COc1ccc(NC(=O)Cn2nc3c4cc(-c5ccc(C)cc5)nn4ccn3c2=O)cc1 | -5.75 | -1.43
Cc1ccc(-c2ccc3nn(Cc4cccc(Br)c4)c(=O)n3n2)cc1C | 9.24 | -2.14
Cc1ccc(-c2ccc3nn(CC(=O)Nc4ccc(C(C)C)cc4)c(=O)n3n2)cc1C | -10.47 | -13.87

SMILES | Inhibition [1] [%] | Inhibition [2] [%]
C=Cc1ccc(CSc2nnc3c(=O)n(-c4ccc(F)cc4)ccn23)cc1 | 18.57 | -2.33
CC(C)(C)Sc1ccc2nn(CC(=O)NCc3ccc(Cl)cc3)c(=O)n2n1 | 1.41 | -5.27
CCc1cccc(NC(=O)CSc2nnc3c(=O)n(-c4cccc(OC)c4)ccn23)c1 | 9.81 | -1.21
Cc1ccc(-c2cc3c4nn(CC(=O)NCc5ccc(Cl)cc5)c(=O)n4ccn3n2)cc1C | 6.87 | 6.43
COc1ccc(N(Cc2ccc(C)cc2)S(=O)(=O)c2ccc3nnc(C)n3c2)cc1 | -1.53 | -8.35
COc1cccc(NC(=O)Cn2nc3c4cc(-c5ccc(Cl)cc5)nn4ccn3c2=O)c1 | 4.83 | 3.44
CCCc1nnc2c(=O)n(CC(=O)Nc3ccc(NC(C)=O)cc3)c3ccccc3n12 | 9.51 | -0.84
Cc1ccc(NC(=O)Cn2nc3c4cc(-c5ccc(C)c(C)c5)nn4ccn3c2=O)cc1 | 7.11 | -1.34
COc1cccc(NC(=O)Cn2nc3c(Oc4ccccc4)nccn3c2=O)c1 | 0.03 | -5.32
CC(C)CCn1c(=O)c2sccc2n2c(=O)n(CC(=O)N(C)c3ccccc3)nc12 | -2.05 | -10.35
O=C(Cn1nc2c(SCc3ccc(Cl)cc3)nccn2c1=O)N1CCN(c2ccccc2)CC1 | -0.6 | -2.68
COc1ccc(-c2cc3c4nn(CC(=O)Nc5cc(OC)cc(OC)c5)c(=O)n4ccn3n2)cc1 | -11.7 | -10.82
C=Cc1ccc(CN(c2cccc(F)c2)S(=O)(=O)c2ccc3nnc(C)n3c2)cc1 | 2.75 | -8.1
Cc1ccc(NC(=O)CSc2nc3ccccc3n3cnnc23)c(Br)c1 | -13.31 | -9.92
COC(=O)c1ccc(CN(c2ccc(F)cc2)S(=O)(=O)c2cccn3c(C)nnc23)o1 | 11.5 | -1.28
Cc1ccc(Cn2c(=O)c3ccc(C(=O)NC4CCCC4)cc3n3c(=O)n(CC#N)nc23)cc1 | 2.21 | 1.56
